Screen size: about 24,000 compounds; fewer than 10 were called active. Another 9% or so got no clear call; they are omitted.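 The calls were made as follows: active = fluorescent ligand binding to cells raised by more than 40% of the manganese-induced maximum; inconclusive = compound's own fluorescence above 85% of the ligand control signal; inactive = the rest.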 The list is a sample of the results.
Each compound was assayed against Integrin alpha-4 (Homo sapiens) (UniProt P13612) (assay: enhancers of LDV-FITC binding to VLA-4 integrin, primary screen, Jurkat cells, flow cytometry (AID 528;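 also: 0% = ligand binding without compound and 100% = manganese-stimulated maximal binding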)). Details: hits give high values, screened at 10 µM (by protocol).
Sequence of Integrin alpha-4 (Homo sapiens) (P13612 whole entry, looked up): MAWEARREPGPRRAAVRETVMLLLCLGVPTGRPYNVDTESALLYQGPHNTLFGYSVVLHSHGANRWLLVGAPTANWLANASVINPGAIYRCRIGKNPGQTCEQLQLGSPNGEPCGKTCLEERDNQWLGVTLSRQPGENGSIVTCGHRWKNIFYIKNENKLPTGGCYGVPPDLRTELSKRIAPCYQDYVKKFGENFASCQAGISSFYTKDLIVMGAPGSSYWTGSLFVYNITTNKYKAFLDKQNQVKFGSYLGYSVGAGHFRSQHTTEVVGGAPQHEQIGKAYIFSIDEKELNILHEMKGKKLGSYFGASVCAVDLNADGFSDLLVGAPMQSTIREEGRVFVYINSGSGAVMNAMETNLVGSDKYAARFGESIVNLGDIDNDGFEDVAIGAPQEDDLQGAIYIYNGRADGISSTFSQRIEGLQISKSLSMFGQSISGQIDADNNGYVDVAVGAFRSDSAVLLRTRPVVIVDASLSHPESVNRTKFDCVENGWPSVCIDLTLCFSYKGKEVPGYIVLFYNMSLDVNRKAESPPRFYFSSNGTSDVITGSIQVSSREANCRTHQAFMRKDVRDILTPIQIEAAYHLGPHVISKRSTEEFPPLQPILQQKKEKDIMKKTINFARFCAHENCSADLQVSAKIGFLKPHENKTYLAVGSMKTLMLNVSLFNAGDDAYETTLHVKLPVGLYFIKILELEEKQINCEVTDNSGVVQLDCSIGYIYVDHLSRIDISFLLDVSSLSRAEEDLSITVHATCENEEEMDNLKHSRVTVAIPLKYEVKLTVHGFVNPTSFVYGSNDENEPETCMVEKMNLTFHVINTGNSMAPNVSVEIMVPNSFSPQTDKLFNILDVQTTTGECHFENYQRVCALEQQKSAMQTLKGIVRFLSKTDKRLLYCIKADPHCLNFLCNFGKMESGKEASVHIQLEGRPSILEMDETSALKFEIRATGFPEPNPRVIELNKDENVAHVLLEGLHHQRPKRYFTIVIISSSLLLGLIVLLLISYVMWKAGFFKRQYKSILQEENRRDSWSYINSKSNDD

activation, inactive:
Cc1ccccc1S(=O)(=O)Cc1ccc(C(=O)NCCN2CCCCC2C)o1 (centres undefined) -1%
Nc1c(C(=O)NCc2ccccc2)nnn1Cc1cccc(Cl)c1 -4%
CCCCCOC(=O)C1=C(C)Nc2nnnn2C1c1ccc(OC)c(OC)c1OC (centres undefined) -4%
CCC(=O)N1c2ccc(S(=O)(=O)CCC(=O)N3CCN(c4ccccc4)CC3)cc2CC1C (centres undefined) -5%
COc1ccc(OC)c(CNC(=O)CCc2nc(-c3cccs3)no2)c1 2%
Cc1ccccc1NC(=O)c1ccccc1 -14.5%
CCOC(=O)N1CCC(NC(=O)CCc2cn(C)c3ccccc23)CC1 8%
COc1cc2[nH]c(=S)n(Cc3ccc(C)o3)c(=O)c2cc1OC 0%
CCOC(=O)CNC(=O)CN1C(=O)CCSc2ccccc21 6%
CCOC(=O)c1ccc(CS(=O)c2ccc(Cl)cc2)o1 (centres undefined) 4%
COC(=O)C1=C(C)OC(N)=C(C#N)C1c1cc(OC)ccc1OC (centres undefined) -3%
Cc1ccc(NC(=O)C2CC(c3ccc(F)cc3)=NO2)cc1 (centres undefined) 3%
CCc1c(C)c2c(C)[nH]nc2oc1=O -1%
CC12COC3(C(=O)Nc4ccc(Cl)cn4)CC1CCC32C (centres undefined) 5%
Cc1ccc(S(=O)(=O)NCC(=O)N(CC(=O)NC2CCCCC2)Cc2ccco2)cc1 2%
O=C1Nc2c(Br)cc(Br)cc2C1(O)N1CCOCC1 (centres undefined) 9%
CCOC(=O)N1CCN(C(=O)C2CC(c3ccc(F)cc3)=NO2)CC1 (centres undefined) 6%
Clc1ccc(Cc2nn3c(-c4ccncc4)nnc3s2)cc1 2%
CCOCCc1c(O)nc(SCC(=O)NCc2ccco2)[nH]c1=O -1%
COc1cccc(C(=O)Nc2c3c(nn2-c2cccc(C)c2C)CS(=O)(=O)C3)c1OC -3%
COc1ccc2oc(=O)c(C(=O)N3CCN(c4ccccc4F)CC3)cc2c1 3.5%
CCOc1ccccc1NC(=O)C1CCN(S(=O)(=O)c2c(C)nn(C)c2C)CC1 2%
COc1ccc(CCNC(=O)CCCCn2c(=O)[nH]c3ccccc3c2=O)cc1OC 4%
C#CC(C)(C)NC(=O)CSc1nc2c(c(=O)n(C)c(=O)n2C)n1CCCC 8%
CCCS(=O)(=O)N1CCCC(C(=O)N2CCN(c3ccccc3)CC2)C1 (centres undefined) 0%
CCOC(=O)C1CCCN(C(=O)C2CCN(c3nnc(-n4cccc4)s3)CC2)C1 (centres undefined) -1%
CCOC(=O)N1CCC(Nc2c(NCCCN3CCN(c4ccc(OC)cc4)CC3)c(=O)c2=O)CC1 -4%
COC(=O)c1ccc(NC(=O)CSc2nnc(Cc3cccn3C)n2-c2ccc(F)cc2)cc1 -4%
Cc1noc(C)c1S(=O)(=O)N(CC(=O)Nc1ccc2c(c1)OCCO2)c1ccc(C(C)C)cc1 -8%
Cn1c(C(=O)N2CCC(C(N)=O)CC2)cc2c(=O)n(C)c3ccccc3c21 -1%
O=C(Nc1ccccc1C(=O)N1CCOCC1)C1CCC(=O)N1C1CCCC1 (centres undefined) 8%
CN1CCN(S(=O)(=O)c2ccc3[nH]cc(C(=O)O)c(=O)c3c2)CC1 2%
Cc1ccnc(N2C(=O)c3ccccc3C2Nc2ccc3c(c2)OCCO3)c1 (centres undefined) -5%
COCCCNC(=O)c1ccc(CNS(=O)(=O)c2ccc(NC(C)=O)cc2)cc1 -3.5%
Cc1nc(N2CCN(c3ncccn3)CC2)c2oc3ccccc3c2n1 -3.5%
CC(C)OCCCNC(=O)C1CC(=O)N(C2CCCCCCC2)C1 (centres undefined) -1%
Cc1ccc(S(=O)(=O)N2CCCC2CO)cc1 (centres undefined) 5%
COc1ccc(C(=O)NC(=O)CSc2nnc(-c3ccco3)n2-c2ccccc2)cc1 1.3%
Cc1ccccc1CN1CCN(C(=O)c2cccc(F)c2)CC1 4%
CC1CCN(Cc2nc3c(c(=O)n(C)c(=O)n3C)n2Cc2cccc3ccccc23)CC1 2%
CCOc1nc(OCC)nc(-n2cc(-c3ccccc3)nn2)n1 2%
FC(F)Oc1ccccc1C1CC(c2ccc(Br)s2)Nc2ncnn21 (centres undefined) 3%
Cc1cc(Nc2cccc(F)c2)n2ncnc2n1 -0.5%
O=C(c1ccco1)N1CCN(C(=O)c2ccc(COc3ccc(F)cc3)o2)CC1 0%
Cn1c(CNC(=O)C(C)(C)C)nc2ccccc21 -3%
Cc1cc(NS(=O)(=O)c2ccccc2)no1 5.5%
CCOC(=O)c1cn(CC(=O)Nc2ccc(C(C)C)cc2)nn1 -2%
Cc1cccc(C)c1NC(=O)N1CC=C(n2c(=O)[nH]c3ccccc32)CC1 0%
Cc1ccc(S(=O)(=O)n2nc(OC(=O)C(C)(C)C)cc2N)cc1 4%
CCOC(=O)c1c(C)c(C(=O)NCCc2ccc(S(N)(=O)=O)cc2)c(C)n1CC 16%
O=C(O)C1C2C=CC(C2)C1C(=O)N1CCN(CCO)CC1 (centres undefined) -2%
Cc1cnc(C(=O)OCC(=O)Nc2ccc(Cl)cc2Cl)cn1 3%
CCOC(=O)Cn1c(CN(Cc2ccccc2)Cc2ccccc2)nc2c1c(=O)[nH]c(=O)n2C -5%
O=S(=O)(O)CCN1CCOCC1 -6%
O=C(NC1CCCCC1)C1CCCN(S(=O)(=O)c2cccs2)C1 (centres undefined) -10.5%
COc1ccc(C(=O)NCc2cn3ccccc3n2)cc1 -2%
Cc1ccccc1NC(=O)Cc1nnc(SCC(=O)N2CCN(c3ccccc3)CC2)n1C 0.5%
CC(C)CCNC(=O)CCNS(=O)(=O)c1ccc(Cl)cc1 -2.7%
COc1ccccc1-c1c(C)nn2c(C)c(C(C)=O)cnc12 -2%
COc1cccc(OCC(O)CN2CCN(CCO)CC2)c1 (centres undefined) 3.3%
CCCC(=O)Nc1cccc(-c2cn3ccsc3n2)c1 3%
Cc1noc(C)c1S(=O)(=O)NCCc1ccc(S(N)(=O)=O)cc1 3%
CC(=O)N(CC1CCCO1)C1(C(=O)NC2CCCC2)CCCCC1 (centres undefined) 0%
COC(=O)c1ccc(CN(c2ccccc2OC)S(=O)(=O)c2cccs2)o1 -2%
O=C(CCS(=O)(=O)Cc1ccccc1F)NCCCN1CCCCC1 -2%
COc1ccc(CN2C(=O)CN=C2Nc2ccc(C)cc2C)cc1 6%
COc1cccc(N2C(=O)CC(N3CCN(S(=O)(=O)c4ccccc4)CC3)C2=O)c1 (centres undefined) -2%
CN(CCCNC(=O)CN1C(=O)CC(C)(C)S(=O)(=O)c2ccccc21)C1CCCCC1 6%
Cc1ccc(NC(=O)CCNS(=O)(=O)c2ccc3c(c2)oc(=O)n3C)cc1C 9%
O=C(COC(=O)c1ccccc1C(=O)c1ccccc1)c1ccco1 2.5%
CNC(=O)Nc1cc(C(C)(C)C)no1 -2%
Cc1cc(=O)n2nc(N3CCCC(C(=O)NCCC4=CCCCC4)C3)sc2n1 (centres undefined) -3%
CC(c1cccnc1)N(CCN(C)C)C(=O)Nc1ccc(Cl)c(Cl)c1 (centres undefined) -2%
CSc1sc(C)cc1C1C(C#N)=C(N)N(c2cccnc2)C2=C1C(=O)CCC2 (centres undefined) 0%
COc1ccc(C2C3=C(OC(C)=O)c4ccccc4C3=Nc3c2c(=O)n(C)c(=O)n3C)cc1 (centres undefined) -0.5%
COCCNC(=O)CN1C(=O)CSc2ncccc21 2.7%
CC(=O)Nc1ccc(S(=O)(=O)N2CCC(N(C)CCC(C)C)CC2)cc1 4%
CCOC(=O)N1CCC(NC(=O)COc2cc(=O)n(C)c3ccccc23)CC1 -3%
O=C(O)CCN1C(=O)CC2(CCCCC2)C1=O -1%
c1cc(-c2nn[nH]n2)ccc1CN1CCCCC1 1%
O=C(O)CSCNC(=O)CC12CC3CC(CC(C3)C1)C2 13%
CCC(C)NC(=O)C1CCC(=O)N1Cc1ccc(C)cc1 (centres undefined) 4%
O=c1c(-c2ccccc2)coc2c(CN3CCOCC3)c(O)ccc12 9.5%
Cc1noc(C)c1S(=O)(=O)N(CC(=O)NCc1ccc(Cl)cc1)c1ccc2c(c1)OCO2 3%
CC(C)C(=O)Nc1c(C(=O)c2ccc(F)cc2)oc2ccccc12 -2%
O=C(CCCCn1c(=O)[nH]c2ccccc2c1=O)NCc1ccc2c(c1)OCO2 10%
CCCC(=O)NC(C)C(c1cccs1)N1CCN(c2ccccc2)CC1 (centres undefined) -2%
Cn1cccc1C1(C(F)(F)F)NCCNC1=O (centres undefined) 1%
Cc1ccccc1CSc1nnc(Cn2c(=O)sc3ccccc32)n1C 4%
Nc1nonc1C(=O)NCCc1ccccc1 6%
CCOc1ccc(-c2nnc3ccc(SC)nn23)cc1 4%
CCOc1ccc(-n2c(SC(C)C(=O)OC)nc3c(c2=O)SCC3)cc1 (centres undefined) 0%
O=C(NCc1ccco1)C1CCCN(S(=O)(=O)c2cnc[nH]2)C1 (centres undefined) -5%
O=C(Nc1nsc(-c2ccccc2)n1)c1ccncc1 4%
COc1nc(Oc2ccc(=O)n(C)n2)nc(N(C)C)n1 4%
C=CCOc1ccc(C2/C(=C(\O)c3c(C)[nH]c(C(=O)OC)c3C)C(=O)C(=O)N2CCN(C)C)cc1 (centres undefined) -6%
CCOC(=O)C1CCN(C(=O)c2oc3ccc(S(=O)(=O)N4CCCCCC4)cc3c2C)CC1 -3%
O=C(O)c1ccc(NC(=O)c2cccs2)cc1 -2.5%
CCC1Oc2ccc(Cl)cc2N(CC(=O)O)C1=O (centres undefined) 2%
